# Bioassay records (PubChem)
# These entries were drawn from the full list.
# PLAP act: activates human placental alkaline phosphatase. purified PLAP enzyme, luminescent substrate read-out; active compounds read high. activation fold at 20 µM. hit rate 1.2% among 96,000. AID 696; in the data active means activation fold above about 2
# CYP2C9 inhib: inhibitors of human CYP2C9; hit rate 20% among 96,000; CYP2C9 Supersomes, luciferin-H conversion, luminescence; inhibition, % at 5 µM;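 active means blocking of liver enzyme CYP2C9 beyond about 50% at 5 µM, limit read from the data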
# Target sequence (P11712 whole entry, looked up): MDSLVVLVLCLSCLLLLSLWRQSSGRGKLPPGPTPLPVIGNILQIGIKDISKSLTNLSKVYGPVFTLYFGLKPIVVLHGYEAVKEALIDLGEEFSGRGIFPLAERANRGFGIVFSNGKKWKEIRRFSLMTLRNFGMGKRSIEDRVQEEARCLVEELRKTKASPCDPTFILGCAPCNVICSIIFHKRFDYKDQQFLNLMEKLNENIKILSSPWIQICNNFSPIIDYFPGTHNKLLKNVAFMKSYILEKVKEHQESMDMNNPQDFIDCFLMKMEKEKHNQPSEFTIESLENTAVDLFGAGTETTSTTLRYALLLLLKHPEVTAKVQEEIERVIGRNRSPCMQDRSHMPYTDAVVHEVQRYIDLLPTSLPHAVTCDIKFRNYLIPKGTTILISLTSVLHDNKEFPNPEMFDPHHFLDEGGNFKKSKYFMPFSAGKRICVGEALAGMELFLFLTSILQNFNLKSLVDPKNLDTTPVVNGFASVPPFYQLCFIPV
# CYP2C19 activ: activators of human cytochrome P450 2C19; recombinant CYP2C19, luciferin-H EGE luminescence; active compounds read high; 0 = fully inhibited enzyme, 1 = untreated enzyme; P33261; 96,000 tested, under 10 active; activation factor at 5 µM;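 active means activation factor of at least 2 at 5 µM in the primary screen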;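 further: 0 = wells with 2.5 mM tranylcypromine and 1 = vehicle-only wells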
# CYP2C9 activ: CYP2C9 (human) activation; P11712; recombinant CYP2C9, luciferin-H conversion, luminescence; active compounds read high; factor 1 = untreated enzyme, 0 = blocked; activation factor at 5 µM; hit rate 1.4% among 96,000; AID 1024;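 active means activation factor of 2 or more for CYP2C9 at a 5 µM dose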;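 further: 0 = sulfaphenazole-blocked wells and 1 = vehicle-only wells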
# CYP2C19 inh: human CYP2C19 inhibition. P33261. CYP2C19 Supersomes, luciferin-H EGE luminescence, 30 min. inhibition, % at 5 µM. hit rate 21% among 96,000;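 active means CYP2C19 inhibition above a set limit at 5 µM in the primary screen, cut at about 50% in these data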;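 further: plate controls were negative control wells for no effect and 2.5 mM tranylcypromine positive control for full effect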
# * marks the source's active call; other numbers are inactive results.
SMILES,PLAP act,CYP2C9 inhib,CYP2C19 activ,CYP2C9 activ,CYP2C19 inh
COc1cccc2c1OC1(C)CC2NC(=O)N1c1cccc(C(=O)Nc2ccc3c(c2)OCCO3)c1 (centres undefined),1.7,72.4*,0.7,0.3,29.1
COC(=O)c1ccccc1NC(=O)NCC1CCCO1 (centres undefined),0.9,1.8,0.7,1,29.8
Cn1c(/C=C/N2CCOCC2)c(C(=O)c2ccc(Br)cc2)c(=O)n(C)c1=O,1,-24.4,0.8,1.2,16.8
COc1ccc(-n2nccc2-c2nn(-c3cccc(OC)c3)c(=O)n(C)c2=O)cc1,0.8,61.7*,0.1,0.4,89.2*
CCOC(=O)c1ccc(NC(=O)CSc2nc(C)nc3c2c(=O)n(C)c(=O)n3C)cc1,1.2,2.6,1,1,2.1
COc1cc(NC(=O)CC2NCCNC2=O)cc(OC)c1 (centres undefined),0.9,-1.6,1.1,1,-11.3
Cc1oc(-c2ccccc2Cl)nc1CSCC(=O)NC1CCCC1,1.1,35.2,0.9,0.6,13.4
Cc1ccc(NC(=O)C2CCCN2S(=O)(=O)c2ccc3c(c2)CCC(=O)N3)cc1Cl (centres undefined),1.2,88.6*,0.4,0.1,60.1*
CCCCc1nnc(NC(=O)C(C)Sc2nc(N)cc(=O)[nH]2)s1 (centres undefined),1.9,28.5,0.9,0.7,6.3
Cc1cnc(NC(=O)CSc2nnc(CNc3ccc(F)cc3)n2CC2CCCO2)s1 (centres undefined),1.2,24.9,1,0.8,1.8
CC(=O)N1CCc2cc(S(=O)(=O)NC(CC(C)C)C(=O)N3CCc4ccccc4C3)ccc21 (centres undefined),1.4,42.6,0.7,0.6,28.5
COC(=O)c1ccc(-n2c(C)cc(/C=N/n3cnnc3)c2C)cc1,1.1,38.3,0.5,0.6,48.5
c1ccc(-c2csc3ncn4nnnc4c23)cc1,1.1,11.3,0.9,0.9,11.9
Oc1c(C(c2cccs2)N2CCC3(CC2)OCCO3)sc2ncnn12 (centres undefined),1.5,58.2*,0.1,0.4,86.7*
O=C(Nc1ccccc1N1CCCCC1)c1ccc(F)cc1,0.8,-1.0,0.8,1,16.1
COC(=O)c1cc(OC)c(OC)cc1NC(=O)CN1CCCCC1,1,-1.6,1,1,4.2
CS(=O)(=O)N1CCC(C(=O)Nc2ccccc2)CC1,0.8,-24.6,1,1.2,-1.5
Cc1ccc(C2=N/C(=C/c3cccs3)C(=O)N2Nc2ccccc2)cc1,0.8,12.4,1,0.9,-3.1
CCOC(=O)c1ccc(NC(=O)c2cc(S(=O)(=O)N3CCOCC3)ccc2O)cc1,1.3,42.5,1.1,0.6,-7.8
O=C(COc1ccc(Br)cc1)c1ccc2c(c1)CCCC2,0.5,-62.5,0.5,1.6,51.6*
CCCCCCC(=O)NCC(=O)OCC(=O)c1ccccc1,0.9,7.5,0.9,0.9,11.5
CCOc1cccc(-c2nnc3sc(COc4ccc(C)cc4)nn23)c1,1,64.2*,0.5,0.4,54.1*
CC(C)(C)OC(=O)NNC(=O)c1ccc(Cl)cc1,1.1,24.3,0.5,0.8,46.1
Cc1cc(C)nc(SCc2nnc(SCC(=O)Nc3ccc(Cl)c(C(F)(F)F)c3)o2)n1,1.2,23.8,0.5,0.8,47.2
CC1CN(S(=O)(=O)c2cccc(C(=O)NCCCn3ccnc3)c2)CC(C)O1 (centres undefined),0.8,62.7*,0.9,0.4,8.6
SMILES,PLAP act,CYP2C9 inhib,CYP2C19 activ,CYP2C9 activ,CYP2C19 inh
Cc1cccc(-c2noc(CN(C(=O)c3ccc4c(c3)OCO4)C(C)C)n2)c1,1.1,37.0,0.9,0.6,6.1
COc1ccc(C(C)(C)C)cc1S(=O)(=O)N1CCN(C)CC1,1.5,-96.6,0.8,2*,22.7
COCc1nc2ccccc2n1Cc1ccc(Br)cc1,1,89.7*,0,0.1,99.5*
Cc1ccc2c(c1)N(CCCC(=O)NCCC1=CCCCC1)C(=O)CO2,1.1,57.9*,0.4,0.4,59.1*
COc1cccc2c1OC[C@@H](CO)[C@H]2N(C)C(=O)Nc1ccc(Cl)cc1,1.1,19.5,0.9,0.8,14.4
Cc1ncc(N=Nc2ccccc2)c(-c2ccccc2)n1,1,6.2,0.8,0.9,18.6
Cc1ccc(OCC(=O)c2ccc3c(c2)CCCC3)cc1C,1.1,-39.6,1,1.4,1.5
COc1cc2c(cc1OC)CN(Cc1ccc(C)s1)CC2,1.6,33.2,0.1,0.7,86.4*
CCC1(C)Cc2c(sc3nc(NN)n(C)c(=O)c23)CO1 (centres undefined),2*,93.9*,0,0.1,99.0*
N#Cc1nc(COc2ccccc2F)oc1N1CCCCCC1,0.7,44.8,0.7,0.6,33.4
CSc1nsc(SCC(=O)Nc2c(C)n(C)n(-c3ccccc3)c2=O)n1,0.9,4.2,1,1,0.0
CCc1nc(SC)[nH]c(=O)c1C,0.9,15.5,0,0.8,95.4*
COc1ccc2oc(=O)c(C(C)=O)cc2c1,0.8,4.2,0.9,1,9.6
Cc1ccc2c(c1)N(Cc1ccc3c(c1)OCO3)C(=O)C(C)O2 (centres undefined),0.7,33.3,0.4,0.7,60.9*
CN(c1ccc(C(=O)NCc2ccncc2)cc1)S(C)(=O)=O,1.2,41.2,1,0.6,0.5
Fc1ccc(C2CC(c3ccco3)=NN2c2ccccc2)cc1 (centres undefined),0.9,15.7,0.8,0.8,19.1
Cc1cc(C)n(-c2ncnc3sc4c(c23)CCCC4)n1,1.2,13.3,0.4,0.9,56.8*
Cc1onc(-c2c(Cl)cccc2Cl)c1C(=O)Nc1ccc2c(c1)OCO2,0.8,81.4*,0.6,0.2,40.2
CN1/C(=C\P(=O)(N(C)C)N(C)C)C(C)(C)c2ccccc21,1.1,4.0,1,1,-0.5
O=C(NCCC1=CCCCC1)C1CCN(S(=O)(=O)c2cnc[nH]2)CC1,1.4,96.0*,0.2,0,78.2*
O=C(c1ccc(Cl)c(S(=O)(=O)N2CCCC2)c1)N1CCN(c2ccccn2)CC1,1,31.8,0.9,0.7,11.4
Cc1ccc(S(=O)(=O)NNC(=O)c2sccc2-n2cccc2)cc1,1.1,24.5,0.7,0.8,30.6
COc1cccc(-c2nnc(SCc3ccccn3)n2C)c1,1.1,29.9,1,0.7,-1.7
CCN(Cc1ccccc1)C(c1cc2ccc(C)cc2[nH]c1=O)c1nnnn1CCOC (centres undefined),1.7,55.2*,0.9,0.4,7.0
COc1ccc(OC2C(=O)N(Cc3ccc4c(c3)OCO4)C2c2sccc2C)cc1 (centres undefined),0.9,69.2*,0.3,0.3,74.0*
CCn1c(SCC(=O)Nc2cc(C)on2)nc2c(c1=O)SC(C)C2 (centres undefined),0.8,62.3*,0.8,0.4,15.5
CC(C)C(c1nnnn1Cc1cccs1)N1CCN(c2ccccc2)CC1 (centres undefined),1,5.4,1,0.9,-1.8
Cc1ccc(OCC(=O)N2CCN(c3nnc(-c4ccc(C)cc4)c4ccccc34)CC2)cc1,1.8,92.0*,0.1,0.1,88.1*
